Laboratory results as given in PubChem BioAssay (NCI).
This is part of a sample that, as a whole, favours compounds with a hit. Of some 79,000 tested, about 15% had one in any assay. Unmarked numbers belong to inactive results. The source made the active and inactive calls. Cut-off read from the data, not from the text of the source: active = growth inhibition above about 70%; inactive = the rest.

Assays:
[1] = NCI Yeast Anticancer Drug Screen. Data for the rad50 strain (AID 155);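 note: 0% = growth of vehicle-only cultures of the same strain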; conditions: S. cerevisiae rad50 strain growth inhibition; at 50.0 µM; hits give high values
In short: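 Inhibition values express reduced yeast growth in compound-treated cultures relative to vehicle-treated controls.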

[2] = NCI Yeast Anticancer Drug Screen. Data for the mec2-1 strain (AID 157); conditions: S. cerevisiae mec2-1 strain, at 50.0 µM, hits give high values
In short: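 Compounds were applied to mec2-1 yeast cells. Their growth was then compared with that of vehicle-treated cultures to give growth inhibition.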

[3] = NCI Yeast Anticancer Drug Screen. Data for the sgs1 mgt1 strain (AID 161);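 note: 0% = growth of cultures given vehicle only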; conditions: S. cerevisiae sgs1 mgt1 strain, at 50.0 µM, hits give high values
In short: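 Compounds are added to genetically altered yeast, and growth is compared with cultures given vehicle alone to give percent inhibition.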

[4] = NCI Yeast Anticancer Drug Screen. Data for the cln2 rad14 strain (AID 165);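 note: 0% = growth equal to vehicle treated cultures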; conditions: S. cerevisiae cln2 rad14 strain, at 50.0 µM, hits give high values
In short: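 Strain: cln2 rad14 yeast, altered in cell cycle control and DNA damage repair. Read-out: growth inhibition vs vehicle.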

[5] = NCI Yeast Anticancer Drug Screen. Data for the bub3 strain (AID 167); conditions: S. cerevisiae bub3 mutant strain, at 50.0 µM, hits give high values
In short: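 Steps: expose the mutant yeast strain to compound; grow alongside vehicle-treated cultures; measure growth; express inhibition against the vehicle cultures.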

[6] = NCI Yeast Anticancer Drug Screen. Data for the mlh1 rad18 strain (AID 175); conditions: S. cerevisiae mlh1 rad18 strain growth inhibition; at 50.0 µM; hits give high values
In short: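 A repair-deficient yeast strain is exposed to test compound, and growth is scored relative to vehicle-treated controls.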

| Compound | growth inhibition [1] | growth inhibition [2] | growth inhibition [3] | growth inhibition [4] | growth inhibition [5] | growth inhibition [6] |
| --- | --- | --- | --- | --- | --- | --- |
| Cn1c(=O)c2c(nc(CCNC(=O)c3ccccc3)n2C)n(C)c1=O | -1.15% | -7.75% | 11.1% | -27.4% | 5.6% | -17.1% |
| O=c1nc(Oc2ccccc2)nc2c3ccccc3ccn12 | -5.4% | 16.1% | 11.9% | -9.9% | 18.8% | 24.4% |
| COC(=O)C(C/C=C(\C)c1ccccc1)C(C)=O (stereo unspecified) | -13.1% | -23.7% | -25% | 19.1% | -23.1% | -0.35% |
| COc1c(C(=O)O)ccc(C(=O)NCCCCCN(O)C(=O)CCC(=O)NCCCCCN(O)C(=O)CCC(=O)NCCCCCN(O)C(C)=O)c1OC | -7.25% | 4.25% | -5.35% | -24.9% | -0.6% | -28.4% |
| CCc1cc(Cc2cc(Cl)c(NC(=O)C(=O)C3NC(=O)NC3=O)c(CC)c2)cc(Cl)c1NC(=O)C(=O)C1NC(=O)NC1=O (stereo unspecified) | 6.5% | 5.2% | 4.25% | 15.9% | 2.8% | 8.65% |
| CS(C)=O.CS(C)=O.[Cl][Ru+2][Cl].[NH-]c1ccccc1[NH-] | 38.6% | 7.6% | 34.4% | 23.8% | -1.9% | 27.8% |
| C=CC(C)(C)/C=C/C=O | -18.8% | -15.1% | -12.1% | 5.65% | 24.6% | -32.1% |
| CC(=O)Oc1c(C(C)C)cccc1C(C)(C)C | -10.8% | -9.95% | -1.1% | -14.1% | -34.1% | -13.5% |
| CCOC(=O)C(CCCBr)(C(=O)OCC)N1C(=O)c2ccccc2C1=O | 20.8% | -13.3% | 10.9% | 18.2% | 31.8% | 12.6% |
| O=C(Nc1ccc2ccccc2c1)c1ccc(Cl)cc1Cl | -12.1% | 14.2% | -0.7% | -2.85% | 2.45% | -14.8% |
| CN(C)C(=O)C1(C)CC2CCC1C2 (stereo unspecified) | -2.25% | -15.3% | -8.65% | 13.9% | 2.8% | -0.75% |
| O=C(O)c1cc(-c2ccc(-c3ccccc3)cc2)nc2cc3ccccc3cc12 | -15.7% | -3.9% | -2.15% | -20.6% | -54.9% | 22% |
| NC1=C(O)C(=O)C(c2ccc(C3OC(N)=C(O)C3=O)cc2)O1 (stereo unspecified) | -8.15% | -17.6% | -18.6% | -0.3% | -27.6% | -3.5% |
| C[n+]1cccc(/C=C/c2ccc3cccc(O)c3n2)c1 | 4% | -3.75% | -12.7% | -2.65% | -42.4% | 8.35% |
| O=S1(=O)CCCCc2ccccc21 | 7.35% | -0.75% | 3.75% | -9.35% | 1.85% | -23.2% |
| NC(=O)C(=CNC(=S)Nc1ccc(Cl)c(Cl)c1)C(N)=O | 8.6% | -3.75% | 18.4% | 27.3% | 2.05% | 3.9% |
| Cc1cc(Cc2cc(Cc3cc(C)cc(C(C)(C)C)c3O)c(C)cc2C)c(O)c(C(C)(C)C)c1 | 50.4% | 18.4% | 13.3% | -1.75% | -23.4% | 38.5% |
| C/C(=N/NS(=O)(=O)c1ccc(C)cc1)C(C)C | 3.05% | 1.75% | 10.8% | -6.85% | 3.4% | 23.8% |
| N=C1CCCC1C(=S)SCCC(N)=O (stereo unspecified) | -11.8% | -30.2% | -51.5% | 6.8% | -30.8% | 6.15% |
| FC(F)(F)c1cccc(CSCc2c(CSCc3cccc(C(F)(F)F)c3)c(CSCc3cccc(C(F)(F)F)c3)c(CSCc3cccc(C(F)(F)F)c3)c(CSCc3cccc(C(F)(F)F)c3)c2CSCc2cccc(C(F)(F)F)c2)c1 | -12.7% | -2.5% | -6.35% | 12.2% | -7.65% | 7.45% |
| CCOC(=O)C(=O)N1Cc2cc3c(cc2C2CC(O)C(O)CC21)OCO3 (stereo unspecified) | -8.2% | -3.9% | -1.1% | 6.05% | 2.85% | 5.85% |

| Compound | growth inhibition [1] | growth inhibition [2] | growth inhibition [3] | growth inhibition [4] | growth inhibition [5] | growth inhibition [6] |
| --- | --- | --- | --- | --- | --- | --- |
| COc1ccccc1C(O)(c1ccccc1OC)C1(O)CCN(C)CC1 | -10.8% | -10.9% | -4.8% | -4.45% | -5.3% | -10.4% |
| CC1(CN2CCCCC2)COC(c2ccccc2)(c2ccccc2)OC1 | -8.1% | -8.85% | -13.6% | -36.1% | 5.75% | -0.9% |
| c1ccc(-c2cc(-c3ccccc3)c3ccc4c(-c5ccccc5)cc(-c5ccccc5)c5ccc2c3c54)cc1 | -43% | -17.4% | -14.3% | 11.6% | -18.9% | -26.2% |
| O=[N+]([O-])c1cccc2cnccc12 | -7.25% | 22.4% | 3.9% | -21.1% | 5.5% | 17.6% |
| CN(C)c1ccc(/C=C/c2nc3ccc([N+](=O)[O-])cc3[nH]2)cc1 | -2.4% | 3.6% | 9.65% | 14.2% | 0.6% | 0.1% |
| O=[N+]([O-])c1ccc(CCCCCc2ccccc2)cc1 | -6.15% | -17.6% | 0.6% | -75.2% | 4.5% | -21.4% |
| COC(=N)/C(C#N)=N/C1OCC(O)C(O)C1O (stereo unspecified) | 5.65% | -21.1% | 2.15% | -31.6% | 0.35% | 0.45% |
| O=C1C2=Cc3ccccc3CCN2c2ccc([N+](=O)[O-])cc21 | -28.9% | 5.35% | -39.4% | -7% | 1.7% | -24.2% |
| CCCN=C(N)NC#N | 16.9% | 0.8% | -2.4% | 7.85% | -16.6% | 15.1% |
| C=C1C(=O)O[C@H]2C3OC3(C)CC/C=C(/C(=O)OC)[C@@H](OC(C)=O)[C@H](OC(=O)C3(C)OC3C)[C@H]12 (stereo partly specified) | 12.6% | 31.8% | 13.5% | 22.4% | 5.55% | 8.85% |
| COc1cc2c(c3oc(=O)cc(CCC(=O)O)c13)C1CC(=O)OC1O2 (stereo unspecified) | 3.75% | -16.6% | -9.15% | 1% | -10.7% | 10.8% |
| CCCCCCCC/C=C\CCCCCCC(F)C(=O)O (stereo unspecified) | 25.4% | 4.55% | 16.2% | 6.1% | -11.8% | -43% |
| O=C(Nc1cc2cc([N+](=O)[O-])ccc2oc1=O)c1cccs1 | -12.2% | -30.7% | -6.8% | 4.85% | -40.2% | -15.6% |
| N#Cc1c(-c2ccc(Cl)cc2)c2c(n(C3OC(CO)C(O)C(O)C3O)c1=S)CCC2 (stereo unspecified) | 12.5% | 32.1% | 61.3% | 31.9% | 50.4% | 42.4% |
| O=C(O)COc1ccccc1OCC(=O)O | 17.4% | 7.3% | -8.6% | 0.6% | -0.1% | 1.2% |
| CCCCN(CC)CCNc1cc(C)nc(/N=C(\N)Nc2ccc(Cl)c(Cl)c2)n1 | 95.8% (active) | 85% (active) | 96.3% (active) | 29.1% | 76.5% (active) | 92.5% (active) |
| CCOC(=O)CC1(C)NC(=O)NC1=O (stereo unspecified) | 4.35% | 6.65% | 8.45% | -31.8% | -4.4% | 1% |
| COC(=O)c1ccccc1/C=C1\Cc2cc3c(cc2C1=O)CCC3 | -31.6% | -45% | -1.45% | 5.65% | -4.45% | -8.05% |
| CCCCCCCCCCCCC(Br)C(=O)OCC (stereo unspecified) | 7.55% | -7.6% | 16.1% | -5.2% | -6.6% | 3.95% |
| O=C(c1cccnc1)c1cc(-c2ccccn2)c(=O)n2ccccc12 | 0.7% | 1.95% | -13.6% | -1.05% | -15.8% | -36.6% |
